Assay results taken from PubChem BioAssay (NCI).
“And” between values parts separate entries of the source, which are not always exact repeats. Equal entries are not always repeated. This is part of a sample that, as a whole, favours compounds with a hit. Of some 83,000 tested, about 20% had one in any assay.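 96-well plates, one dose, 48 hours. Percent growth reported; active if below 10.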 The source made the active and inactive calls. Starred links: 1 amine or outer side, 2 acyl side, 3 side chain; linkers in the order of their positions; H or OH if unused. Positions of bridges follow the written chain, without caps; N, C: chain ends. Non-standard residues stand in square brackets, D forms with d. Residues, ends and D or L forms follow the SMILES beside them. Chains are numbered I, II in the order given. Actinocin(9to1) = Cc1c2oc3c(C)ccc(C(=O)[*:1])c3nc-2c(C(=O)[*:2])c(N)c1=O; aThr = C[C@H](O)[C@H](N)C(=O)O; NMeV = CN[C@H](C(=O)O)C(C)C; Sar = CNCC(=O)O

System: SNB-19 CNS
Assay: NCI-60 one-dose screen, 48 h (100 = growth as untreated, 0 = no growth, -100 = all killed)
Conditions: 10 µM

SMILES	growth
N#C/C(=C1C=C/C(=N\O)C(Cl)=C\1)c1ccccc1	80.5% (inactive)
CN(C)CCC(=O)c1c[nH]c2ccccc12	112% (inactive)
O=c1[nH]cc(F)c(=O)[nH]1	75.7% (inactive) and 83.3% (inactive)
CSc1ccc2c(c1)C(N1CCN(C)CC1)Cc1ccccc1S2 (stereo unspecified)	54.7% (inactive)
COc1cc(C(C)(C)C)cc(OC)c1C(O)(c1c(OC)cc(C(C)(C)C)cc1OC)c1c(OC)cc(C(C)(C)C)cc1OC	-96.1% (active)
S=c1[nH]nc(Cc2ccccc2)c(=S)[nH]1	109% (inactive)
O=C(/C(=C/c1ccccc1)CBr)c1ccccc1	90.9% (inactive)
Nc1ccc2cc(Br)c3ccccc3c2c1	56.3% (inactive)
CN1CCN(c2ccc3nc(-c4ccc5nc(-c6ccc(O)cc6)[nH]c5c4)[nH]c3c2)CC1	106% (inactive)
Cc1cc(NCCCN(C)C)c2ccc3c(ccc4c(NCCCN(C)C)cc(C)nc43)c2n1	-32.8% (active)
Cc1c2oc3c(C)ccc(C(=O)N[C@@H]4C(=O)N[C@H](C(C)C)C(=O)N5CCC[C@H]5C(=O)N(C)CC(=O)N(C)[C@@H](C(C)C)C(=O)O[C@H]4C)c3nc-2c(C(=O)N[C@@H]2C(=O)N[C@H](C(C)C)C(=O)N3CCC[C@H]3C(=O)N(C)CC(=O)N(C)[C@@H](C(C)C)C(=O)O[C@H]2C)c(N)c1=O (I: [aThr][dV]P[Sar][NMeV] / II: [aThr][dV]P[Sar][NMeV]; ester I:1-I:C, II:1-II:C; linker I:N-II:N via Actinocin(9to1))	-0.258% (active)
Cc1cnc(/C=N\NC(N)=S)c2cccc(N)c12	24% (inactive)
CCCCCCCCCCCCCCCCCN	102% (inactive)
BrC/C=C/C[P+](c1ccccc1)(c1ccccc1)c1ccccc1	46.6% (inactive)

System: U251 CNS
Assay: as above
Conditions: 10 µM

SMILES	growth
CN(C)CCC(=O)c1c[nH]c2ccccc12	106% (inactive)
O=c1[nH]cc(F)c(=O)[nH]1	74.7% (inactive) and 78.7% (inactive)
CSc1ccc2c(c1)C(N1CCN(C)CC1)Cc1ccccc1S2 (stereo unspecified)	33.3% (inactive)
COc1cc(C(C)(C)C)cc(OC)c1C(O)(c1c(OC)cc(C(C)(C)C)cc1OC)c1c(OC)cc(C(C)(C)C)cc1OC	-91.6% (active)
S=c1[nH]nc(Cc2ccccc2)c(=S)[nH]1	100% (inactive)
O=C(/C(=C/c1ccccc1)CBr)c1ccccc1	78.6% (inactive)
Nc1ccc2cc(Br)c3ccccc3c2c1	65.6% (inactive)
CN1CCN(c2ccc3nc(-c4ccc5nc(-c6ccc(O)cc6)[nH]c5c4)[nH]c3c2)CC1	87.5% (inactive)
Cc1cc(NCCCN(C)C)c2ccc3c(ccc4c(NCCCN(C)C)cc(C)nc43)c2n1	-30.5% (active)
Cc1c2oc3c(C)ccc(C(=O)N[C@@H]4C(=O)N[C@H](C(C)C)C(=O)N5CCC[C@H]5C(=O)N(C)CC(=O)N(C)[C@@H](C(C)C)C(=O)O[C@H]4C)c3nc-2c(C(=O)N[C@@H]2C(=O)N[C@H](C(C)C)C(=O)N3CCC[C@H]3C(=O)N(C)CC(=O)N(C)[C@@H](C(C)C)C(=O)O[C@H]2C)c(N)c1=O (I: [aThr][dV]P[Sar][NMeV] / II: [aThr][dV]P[Sar][NMeV]; ester I:1-I:C, II:1-II:C; linker I:N-II:N via Actinocin(9to1))	6.96% (active)
Cc1cnc(/C=N\NC(N)=S)c2cccc(N)c12	25% (inactive)
CCCCCCCCCCCCCCCCCN	96.3% (inactive)
BrC/C=C/C[P+](c1ccccc1)(c1ccccc1)c1ccccc1	18.2% (inactive)

System: PC-3 prostate
Assay: as above
Conditions: 10 µM

SMILES	growth
N#C/C(=C1C=C/C(=N\O)C(Cl)=C\1)c1ccccc1	14.5% (inactive)
CN(C)CCC(=O)c1c[nH]c2ccccc12	84.3% (inactive)
O=c1[nH]cc(F)c(=O)[nH]1	73.6% (inactive) and 75.1% (inactive)
CSc1ccc2c(c1)C(N1CCN(C)CC1)Cc1ccccc1S2 (stereo unspecified)	26.5% (inactive)
COc1cc(C(C)(C)C)cc(OC)c1C(O)(c1c(OC)cc(C(C)(C)C)cc1OC)c1c(OC)cc(C(C)(C)C)cc1OC	-86.8% (active)
S=c1[nH]nc(Cc2ccccc2)c(=S)[nH]1	89.1% (inactive)
O=C(/C(=C/c1ccccc1)CBr)c1ccccc1	74.8% (inactive)
Nc1ccc2cc(Br)c3ccccc3c2c1	65.2% (inactive)
CN1CCN(c2ccc3nc(-c4ccc5nc(-c6ccc(O)cc6)[nH]c5c4)[nH]c3c2)CC1	69.7% (inactive)
Cc1cc(NCCCN(C)C)c2ccc3c(ccc4c(NCCCN(C)C)cc(C)nc43)c2n1	-56.3% (active)
Cc1c2oc3c(C)ccc(C(=O)N[C@@H]4C(=O)N[C@H](C(C)C)C(=O)N5CCC[C@H]5C(=O)N(C)CC(=O)N(C)[C@@H](C(C)C)C(=O)O[C@H]4C)c3nc-2c(C(=O)N[C@@H]2C(=O)N[C@H](C(C)C)C(=O)N3CCC[C@H]3C(=O)N(C)CC(=O)N(C)[C@@H](C(C)C)C(=O)O[C@H]2C)c(N)c1=O (I: [aThr][dV]P[Sar][NMeV] / II: [aThr][dV]P[Sar][NMeV]; ester I:1-I:C, II:1-II:C; linker I:N-II:N via Actinocin(9to1))	0.295% (active)
Cc1cnc(/C=N\NC(N)=S)c2cccc(N)c12	29% (inactive)
CCCCCCCCCCCCCCCCCN	92.3% (inactive)
BrC/C=C/C[P+](c1ccccc1)(c1ccccc1)c1ccccc1	22.4% (inactive)
